Screens: PubChem BioAssay, National Center for Advancing Translational Sciences (NCATS)
In the library only some 19% were active in any assay of this set; here they are far more common.
HT1080NT lethal: qHTS for induction of synthetic lethality in tumor cells producing 2HG: qHTS for the HT-1080-NT fibrosarcoma cell line; HT-1080-NT fibrosarcoma viability, CellTiter-Glo ATP luminescence, 48 h; Potency, µM (titrated, usually from 46.1 µM), for inactives: at the top dose activity, negative = less viability, most hits filed as cytotoxic; 360,000 compounds, 1.6% hits; AID 686970, 2013;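 also: NT is the 2HG producing partner of a matched IDH1 knockdown line; 0% = DMSO-treated cells and -100% = media-only wells without cells; nearly all actives have a fitted effect of over 55% in size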
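Fibrosarcoma NT cells, 750 per well in 5% FBS RPMI, were exposed to compound for 48 hours. Viability: CellTiter-Glo luminescence.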
TDP1 cell noCPT: qHTS for Inhibitors of human tyrosyl-DNA phosphodiesterase 1 (TDP1): qHTS in cells in absence of CPT | AID 686978, 2013 | 420,000 compounds, 15% hits | Potency, µM (highest dose often 46.2 µM), for the others: at the top dose activity change, negative = growth inhibition, hits mostly inhibitors | DT40 Tdp1-/- hTDP1 cells, no CPT, ATP luminescence, 48 h; also: nearly all actives have a fitted effect of over 55% in size
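Growth of hTDP1-complemented DT40 Tdp1-knockout cells is measured by ATP luminescence after at least 48 hr compound exposure at 37 °C, with DMSO substituting for the 20 nM CPT used in the parallel screen.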
HT1080 IDH1KD tx: qHTS for induction of synthetic lethality in tumor cells producing 2HG: qHTS for the HT-1080-IDH1KD cell line | 360,000 compounds, 2% hits | AID 686971, 2013 | HT-1080 IDH1 knockdown viability, ATP luminescence, 48 h | Potency, µM (highest dose often 46.1 µM), for inactives: top-dose activity, negative = toxicity, usual class: cytotoxic;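 also: 0% = DMSO wells and -100% = cell-free medium wells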
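Cytotoxicity counter-line: IDH1KD HT-1080, 48 h, CellTiter-Glo. Curves classed by r2, magnitude and activity.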
KB-V1 cytotox: qHTS assay for MDR1-selective chemotherapeutics: Primary screen using the drug-selected MDR subline cells KB-V1; 400,000 compounds, 3.4% hits; KB-V1 MDR cells viability, CellTiter-Glo, 72 h; AID 1347076, 2019; Potency, µM (titrated, usually from 46.1 µM), most hits filed as cytotoxic; also: nearly all actives have a fitted effect of over 60% in size
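In this primary screen, KB-V1 cells overexpressing P-gp are incubated with library compounds (lowest to highest concentration) for 72 h at 37 degrees C before a luminescent ATP viability read.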
DT40 TDP1 CPT: qHTS for Inhibitors of human tyrosyl-DNA phosphodiesterase 1 (TDP1): qHTS in cells in presence of CPT | chicken DT40 Tdp1-/-;hTDP1 cells + 20 nM CPT, ATP luminescence, 48 h | Potency, µM (highest dose often 46.2 µM), for the others: at the highest dose activity change, negative = growth inhibition, actives largely listed as inhibitors | 420,000 compounds, 12% hits | AID 686979, 2013; also: nearly all actives have a fitted effect of over 55% in size
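Chicken DT40 Tdp1-/- cells complemented with human TDP1, 400 cells/well, exposed to compounds plus 20 nM camptothecin for at least 48 h at 37 C; viability read as ATP content by CellTiter-Glo luminescence.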
KB-3-1 cytotox: qHTS assay for MDR1-selective chemotherapeutics: Primary screen using the parental adenocarcinoma cell KB-3-1; 400,000 compounds, 1.4% hits; AID 1347075, 2019; KB-3-1 viability, CellTiter-Glo ATP luminescence, 72 h; Potency, µM (top dose mostly 46.1 µM), hits mostly cytotoxic; also: nearly all actives have a fitted effect of over 60% in size
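Viability of parental KB-3-1 cells, measured by CellTiter-Glo luminescence, followed a 72 h incubation at 37 °C with pinned compounds in phenol-red-free DMEM containing 10% FBS.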
An asterisk follows results filed as active; i = inactive; u = inconclusive; x = no result given; ! = not confirmed by another sample. Calls follow the shape of the dose curve; as a rule, active = well fitted curve in the direction sought with a large enough effect; inconclusive = small, poorly fitted or top-dose-only effect, or another doubt; inactive = no such curve, though single readings can be large; an effect the other way counts as inactive or inconclusive. Unless noted, % is scaled to controls: 0 for no effect and ±100 for the full control effect; potency is read from the fitted curve at half-maximal effect.

SMILES | HT1080NT lethal | TDP1 cell noCPT | HT1080 IDH1KD tx | KB-V1 cytotox | DT40 TDP1 CPT | KB-3-1 cytotox
c1ccc(-c2nnc3ccc(N4CCC5(CC4)OCCO5)nn23)cc1 | 8% | u | -2% | i | u | i
COc1ccc(C[C@@H]2CN3C(=NC[C@@H]3C)N2CCNC(=O)c2ccc(C)c(Br)c2)cc1 | -29% | 13µM* | -11% | i | 23µM* | u
COc1ccccc1S(=O)Cc1ccc(C(=O)NCc2ccccc2Cl)o1 (configuration not stated) | -1% | u | -4% | u | 16µM* | i
COc1cc(CCC(=O)NCc2ccc3c(c2)CCN3C(=O)c2cccc(C)c2)cc(OC)c1OC | x | u | x | i | -18% | i
COc1ccc(N2CC(C(=O)OCC(=O)Nc3cccc(C)c3C)CC2=O)cc1 (configuration not stated) | 15% | -4% | 20% | i | -3% | i
CCN(CC)S(=O)(=O)c1ccc(N2CCCC2)c(NC(=O)c2ccccc2OC)c1 | -2% | 15µM* | -6% | i | u | i
C=C(C)CNC(=S)N=Nc1c(O)[nH]c2ccc([N+](=O)[O-])cc12 | -2% | 4.6µM* | -17% | u | 4.1µM* | i
O=c1[nH]c(=O)n(Cc2ccccc2)c2nc(-c3ccc(Oc4ccc(F)cc4)c([N+](=O)[O-])c3)n(CCO)c12 | 21µM* | 18µM* | u | u | 16µM* | u
COC(=O)N1CCC2(CC1)CN(C(c1ccccc1)c1ccccc1)C2 | x | u | x | x | -6% | x
COc1ccc(NC(=O)Cn2cc(S(=O)(=O)N3CCN(c4ccccc4F)CC3)c3ccccc3c2=O)cc1Cl | x | -1% | x | x | 4% | x
Cc1onc(-c2c(F)cccc2Cl)c1C(=O)N(Cc1ccccc1)C(C)C | 2% | 9.2µM* | -20% | u | u | i
CN(c1ccccc1)S(=O)(=O)c1cc(C(=O)Nc2ccccc2N2CCOCC2)ccc1Cl | -3% | 9.2µM* | -13% | i | 16µM* | u
COc1ccc(CCNC(=O)NCc2noc3ccc(C)cc23)c(OC)c1 | x | u | x | i | -9% | i
CCCCCCCN(C(=O)CCl)c1ccccc1C | -11% | 15µM* | u | i | 18µM* | i
CC1CCCCN1C(=O)c1ccc2c(c1)N(Cc1ccc(Cl)cc1)C(=O)c1ccccc1S2=O (configuration not stated) | x | u | x | i | u | u
COc1ccc(Cn2c(C(=O)O)c(CNCC(C)c3ccccc3)c3ccc(OC)cc32)cc1 (configuration not stated) | x | 23µM* | x | i | u | u
Cc1ccc(NC(=O)CN2CCc3cc4c(cc3C2C)OCCCO4)cc1 (configuration not stated) | 0% | u | -8% | i | u | i
C=CC[C@@H](CC(=O)N(CCO)Cc1ccccc1)C(=O)N[C@H](COC(=O)[C@@H](CC=C)CC(=O)OC(C)(C)C)Cc1c[nH]c2ccccc12 | -26% | 23µM* | -25% | i | 18µM* | i
Nc1[nH]c(C(=O)c2ccccc2)c(-c2ccc(Cl)cc2)c1C(=O)NCCc1c[nH]c2ccccc12 | u | u | -25% | i | u | u
NC(=O)CSc1nc2c(sc(=S)n2-c2ccccc2)c(=O)[nH]1 | 5% | 1% | 7% | i | -1% | i
COc1cccc(C(=O)Nc2cccc3c2ccc2cccn23)c1 | -23% | 23µM* | -28% | i | 16µM* | i
CCOC(=O)C1(C)CCCN1C(=O)c1ccc(OC)c(OC)c1 (configuration not stated) | 15% | 8% | 4% | i | -15% | i
Cc1ccc(N=Cc2c(O)n(-c3cc(Cl)ccc3N3CCOCC3)c(=O)c3ccccc23)cc1C | 15% | 6.5µM* | 6% | i | 7.3µM* | i
COCC1=C(C(=O)OC(C)OC(=O)OC(C)C)N2C(=O)[C@@H](NC(=O)/C(=N\OC)c3csc(N)n3)[C@H]2SC1 (some centres not stated) | 19% | 1.3µM*! | -5% | i | 3.3µM*! | i
CCN(C[C@H]1N[C@@](C)(C(=O)OC)[C@H]2C(=O)N(Cc3ccccc3)C(=O)[C@@H]12)C(=O)COC | 15% | 13% | 6% | i | -3% | i
SMILES | HT1080NT lethal | TDP1 cell noCPT | HT1080 IDH1KD tx | KB-V1 cytotox | DT40 TDP1 CPT | KB-3-1 cytotox
COC(=O)c1ccc(C(=O)N2CCCC(N3CCN(c4ccc(F)cc4)CC3)C2)nc1 (configuration not stated) | -4% | 5% | 21% | i | -18% | i
COc1ccc(NC(=O)c2oc3ccccc3c2NC(=O)c2cc(=O)c3ccccc3o2)cc1 | x | u | x | i | u | i
S=C(NCCc1ccccc1)NCc1cccc(Cl)c1 | -27% | 3% | -15% | i | 1% | i
O=C(NC(=S)NC(c1ccccc1)c1ccncc1)c1ccccc1 (configuration not stated) | -25% | 12µM* | u | i | 15µM* | i
CCOCc1c(C(=O)Nc2ccccc2N2CCN(C)CC2)oc2ccccc12 | -7% | 10µM* | -9% | u | 8.2µM* | u
CN(C)c1ccccc1C(=O)c1ccccc1N(C)C | u | 4.1µM* | 4.6µM* | u | 4.6µM* | 4.6µM*
Cc1ccc(CNC(=O)C2CCCN(c3ncnc4onc(-c5ccc(F)cc5)c34)C2)cc1 (configuration not stated) | x | 18µM* | x | i | u | i
COc1ccc(NC(=O)CCn2c(=O)c3cccn3c3ccccc32)c(OC)c1 | 2% | 21µM* | 4% | i | 16µM* | i
COc1ccccc1NC(=O)CSC1=Nc2ccccc2C2=NC(CCC(=O)NCc3cccs3)C(=O)N12 (configuration not stated) | x | u | x | i | u | i
O=C(Nc1cc(C(F)(F)F)cc(C(F)(F)F)c1)O[C@@H]1c2ccccc2[C@@H]2Cc3csc[n+]3[C@H]12 | -6% | -12% | -7% | i | 5% | u
